Tb PYK inh: blocks Trypanosoma brucei pyruvate kinase. Q57TT1. TbPYK enzyme, Kinase-Glo Plus ATP luminescence, 45 min. Potency, µM (titrated, usually from 76.8 µM), for inactives: at the highest dose activity, negative = inhibition, actives largely listed as inhibitors. 410,000 compounds, 0.12% hits; active = well fitted curve in the direction sought with a large enough effect; an effect the other way counts as inactive or inconclusive; also: potency is read from the fitted curve at half-maximal effect; % is scaled to controls: 0 for no effect and ±100 for the full control effect; nearly all actives have a fitted effect of over 50% in size
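Activity of T. brucei pyruvate kinase was followed by Kinase-Glo Plus luminescence after the enzyme reacted 45 min at room temperature with 130 uM ADP (final) and substrate. Test compounds were added before ADP at multiple concentrations.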
Cycloheximide cs: counter-screen hit for Shiga toxin inhibitors, cycloheximide; AID 2314; cell reporter, cycloheximide protein synthesis inhibition counterscreen; 300,000 compounds, 12% hits; max response, %; in the data active = max response mostly above about 13%, no sharp cut-off; inactive = mostly below about 14%; also: read at 38.3 µM for the half of the compounds with a filed dose; 0% is about no effect
LmPK inh: blocks Leishmania mexicana pyruvate kinase activity; 290,000 compounds, 0.37% hits; purified LmPK, Kinase-Glo ATP luminescence, 1 h; Potency, µM (top dose mostly 57.5 µM), for the others: top-dose activity change, negative = inhibition, most hits filed as inhibitors; Q27686; AID 1721; active = well fitted curve in the direction sought with a large enough effect; an effect the other way counts as inactive or inconclusive; also: potency is read from the fitted curve at half-maximal effect; % is scaled to controls: 0 for no effect and ±100 for the full control effect
Target sequence (Q27686 whole entry, looked up): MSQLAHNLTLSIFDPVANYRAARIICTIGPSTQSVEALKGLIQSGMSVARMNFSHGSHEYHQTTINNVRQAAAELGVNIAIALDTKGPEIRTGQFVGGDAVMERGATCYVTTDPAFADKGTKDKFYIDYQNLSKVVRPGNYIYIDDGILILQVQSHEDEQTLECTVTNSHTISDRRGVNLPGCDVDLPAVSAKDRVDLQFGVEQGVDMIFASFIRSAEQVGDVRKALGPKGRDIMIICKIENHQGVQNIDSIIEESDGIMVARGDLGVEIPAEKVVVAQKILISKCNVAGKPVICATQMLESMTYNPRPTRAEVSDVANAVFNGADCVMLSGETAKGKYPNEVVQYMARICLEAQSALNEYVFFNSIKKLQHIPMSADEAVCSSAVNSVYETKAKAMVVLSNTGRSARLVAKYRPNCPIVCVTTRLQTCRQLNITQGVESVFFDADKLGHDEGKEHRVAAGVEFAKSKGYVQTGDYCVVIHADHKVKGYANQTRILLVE
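Screened at intermediate enzyme activity to detect both inhibitors and activators: LmPK at 0.1 nM, with a 0.5 nM enzyme column as activation reference. PEP 0.5 mM, ADP 0.1 mM; ATP detected by luminescence after 1 h.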
Shiga toxin inh: inhibitors of Shiga toxin in Vero cells. Vero cells, Shiga toxin protein synthesis inhibition reporter. inhibition, % at 38.7 µM. 290,000 compounds, 9.2% hits. AID 2315; in the data active = inhibition mostly above about 28%, no sharp cut-off; inactive = mostly below about 43%; also: 0% is about no effect
SARS PLP yeast: SARS-CoV PLP inhibition in yeast; S. cerevisiae expressing SARS-CoV PLpro, growth rescue; Potency, µM (top dose mostly 32.9 µM), without a hit: top-dose activity, positive = growth rescue, usual class: activators; 330,000 compounds, 0.19% hits; AID 485353; also: potency is read from the fitted curve at half-maximal effect; 0% is about no effect; nearly all actives have a fitted effect of over 55% in size
NS1 inh: blocks influenza NS1 protein function. 270,000 compounds, 0.4% hits. Potency, µM (titrated, usually from 46.1 µM), for the others: top-dose activity, positive = more growth; also: potency is read from the fitted curve at half-maximal effect; actives are rising curves; nearly all actives have a fitted effect of over 50% in size
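Compounds were scored for reversing the slow growth caused by influenza A NS1 in S. cerevisiae, measured by optical density at 600 nm. Assay medium contained 2% galactose at pH 6.0; NS1-free yeast of the same strain were the positive control.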
* hit, by the source's call; ? = inconclusive; . = no result shown; [ ] = dose if it differs, or a comment. This excerpt belongs to a sample that is enriched for hits. Unless noted, calls follow the shape of the full dose curve.

SMILES | Tb PYK inh | Cycloheximide cs | LmPK inh | Shiga toxin inh | SARS PLP yeast | NS1 inh
CCN(CC)c1ccc(/C=N/NC(=O)c2ccoc2C)c(O)c1 | -3% | 27* | -5% | 93* | 15% | 1%
C=CCNC(=S)/N=c1\sccn1C | 0% | 15* | 2% | 26 | 13% | -93%
N/C(Cc1nc(-c2ccc(F)cc2)cs1)=N\O | -3% | 22* | 0% | 43* | -1% | 3%
Cc1nc(N/N=C/c2ccc(O)cc2)c2cnn(-c3ccccc3)c2n1 | 28% | 13 | 6% | 18 | 0% | .
COc1cc(OC)cc(C(=O)NCCc2csc(-c3cccc(C)c3)n2)c1 | 3% | . | . | . | . | .
COc1ccc(NC(=O)c2ccc3ccccc3c2)cc1 | -5% | 37* | 6% | . | 1% | 5%
Cc1nnc(SCc2ccccc2F)n1NCc1cccs1 | 3% | 24* | -10% | 54 | 0% | -17%
O=C(COC(=O)c1ccc2ncsc2c1)Nc1ccccc1Cl | 3% | . | . | . | -3% | .
CC(=O)Nc1ccn(C2COC(COC(=O)c3ccccc3)O2)c(=O)n1 (configuration not stated) | 3% | . | . | . | . | .
O=c1ccc(-c2ccccc2)nn1Cc1c(F)cccc1Cl | -8% | . | . | . | . | .
O=C(CCCOc1ccc(Cl)cc1Cl)N1CCC2(CC1)OCCO2 | -5% | 17* | -5% | 34 | -2% | -6%
Cc1ccc(S(=O)(=O)CCC(=O)Nc2ccc3c(c2)OCO3)cc1 | 2% | 6 | 3% | 1 | -7% | -9%
CC(Sc1nnc2ccccn12)C(=O)N1CCc2ccccc2C1 (configuration not stated) | -1% | 20* | -1% | 59 | 4% | -8%
CCC(=O)c1ccc(OCC(=O)Nc2nc(-c3cccnc3)cs2)cc1 | -20% | . | . | . | -5% | .
C[C@@H]1CN([C@H](C)CO)C(=O)CCCn2nncc2CO[C@H]1CN(C)Cc1cccc(C(=O)O)c1 | 0% | . | . | . | . | .
CC[C@H](NC(=O)[C@H](CCC(=O)O)NC(=O)[C@H](CCC(=O)O)NC(=O)[C@H](CC(=O)O[S+](=O)([O-])c1cccc2c(NCCN)cccc12)NC(=O)[C@H](CCC(=O)O)NC(=O)[C@H](CC(=O)O)NC(C)=O)C(=O)ON[C@@H](C)C(=O)N[C@@H](CO)C(=O)N[C@@H](CCCCNC(=O)c1ccc(N=Nc2ccc(N(C)C)cc2)cc1)C(N)=O | . | 8 | . | 23 | . | .
Cc1ccc(NC(=O)c2ccc3c(c2)CCN3S(C)(=O)=O)cc1C | 0% | 29* | 1% | 31* | -11% | 3%
O=C(Nc1cccc(-c2nc3cc(Cl)ccc3o2)c1)c1ccc(F)cc1 | 4% | . | . | . | . | .
CC(=O)c1ccc(N2CCCCCC2)c(F)c1 | 4% | 13 | 2% | 29 | -1% | -23%
c1ccc(-c2cccs2)nc1 | -1% | 1 | -3% | -5 | 0% | -2%
COc1ccc(Nc2nc(N)nc(CSc3nc4cc(OC)ccc4s3)n2)cc1 | 2% | . | . | . | . | .
S=c1[nH]nc(CCc2ccccc2)n1-c1ccccc1 | ? | 3 | 3.5µM* | -5 | -5% | 3%
CC(C)/C=C/C(=O)N1CCC(N2CCC(C(=O)NCC3CCCO3)CC2)CC1 (configuration not stated) | -1% | . | . | . | . | .
CC(=O)C[C@H](O)CC(=O)[C@H]1OC(=O)[C@@H](C)CCCCc2ccccc21 | 3% | . | . | . | 1% | .
Cc1cccc2cc(C3CC(c4ccco4)=NN3S(=O)(=O)c3ccccc3)c(Cl)nc12 (configuration not stated) | 1% | 36* | 2% | 86* | 6% | 28%
SMILES | Tb PYK inh | Cycloheximide cs | LmPK inh | Shiga toxin inh | SARS PLP yeast | NS1 inh
COC(=O)C1=C(C)N(Cc2ccccc2)C(=O)N[C@H]1c1cccc(C(F)(F)F)c1 | -2% | -3 | -4%[11.5 µM] | -4 | -3% | 4%
O=C(Nc1ccc2nsnc2c1)N1CCCCCC1 | 11% | 43* | -10% | 109 | 12% | -6%
CCc1nc2c(OCC(=O)c3ccc(F)cc3)cccn2c1N(C)C(=O)c1ccc(OC)cc1 | 2% | . | . | . | . | .
O=C(Cn1cccc1C(=O)c1ccccc1)NCc1ccc(F)cc1 | -6% | 16* | -7% | 9 | -2% | -2%
O=[N+]([O-])c1ccccc1N/N=C/c1ccccc1 | -12% | 35* | -8% | 62* | -3% | 19%
CCc1noc(C)c1C(=O)Nc1cc(S(=O)(=O)N2CCOCC2)ccc1OCC(F)(F)F | 5% | . | . | . | 2% | .
CC12CCC(=O)N1C(C(=O)NNC(=O)c1ccc(F)cc1)CS2 (configuration not stated) | 1% | . | . | . | -2% | .
Cc1csc(NC(=O)c2nc3nc(C)cc(C)n3n2)n1 | -5% | 48* | -2% | 49 | 2% | -9%
CCn1ncc(C(=O)Nc2cccc(Cl)c2)c1C | -4% | 67* | -5% | 30* | -38% | -29%
O=[N+]([O-])c1cccc(-c2nnc(-c3ccc4c(c3)OCO4)o2)c1 | 2% | 65* | -11% | 111* | -3% | -4%
Cc1noc(C)c1COc1ccc(C(=O)Nc2ccccc2)cc1 | 2% | 9 | -5%[11.5 µM] | 23 | 1% | .
Cc1cc(/C=N/NC(=O)c2nn(C)cc2Cl)c(C)n1-c1cccc(Br)c1 | -1% | 18* | -1% | 20 | -3% | 4%
COc1ccc(CN2CCC(C)(Oc3ccc(C(C)=O)cc3)C2)c2ccccc12 (configuration not stated) | -2% | . | . | . | . | .
CCN(CC)c1ccc(NC(=O)c2cc(OC)cc(OC)c2)c(C)c1 | -15% | -2 | 1% | -10 | -10% | -1%
Cc1ccc(C(=O)Oc2oc(-c3ccco3)nc2C=Nc2ccc(Cl)cc2)cc1 | -24% | 36* | -6% | 99* | -28% | -37%
N#CCN=C(c1ccccc1)c1ccccc1 | -6% | . | . | . | -5% | .
Cc1cc(C)n(CC(O)COc2ccc(Cl)cc2Cl)n1 (configuration not stated) | 3% | 30* | -4% | 29* | -4% | -15%
c1ccc(-c2c3ccccc3nc3[nH]c4ccccc4c23)cc1 | -3% | -2 | 2% | -15 | -16% | 0%
Cc1nn2c(=O)cc(CSc3nc4ccccc4[nH]3)nc2s1 | -2% | 22* | 2% | 39 | 4% | ?
C/C(=N\Nc1ccc([N+](=O)[O-])cc1)c1cccc(N)c1 | -7% | 39* | 3% | 123* | -18% | -74%
O=C(COC(=O)c1nc(Cl)c(Cl)c(Cl)c1Cl)c1ccc[nH]1 | -3% | . | . | . | -13% | .
O=C(/C=C/Nc1ccc(Br)cc1F)c1ccccc1 | ? | 38* | -30% | 41* | -17% | 4%
c1ccc(CCNc2nnnn2-c2ccccc2)cc1 | 0% | 24* | 6% | 30 | -2% | -11%
CCOC(=O)c1c(C)n(CCO)c2ccc(O)cc12 | 6% | 1 | -8% | 5 | . | 5%
CSc1ccc(-c2cccc([N+](=O)[O-])c2)nn1 | -6% | 27* | -4% | 79* | -4% | .
COc1cccc(CNC(=O)CN(c2ccc(C)cc2)S(=O)(=O)N(C)C)c1OC | -4% | . | . | . | . | .
O=C(NCc1ccccn1)c1ccc(N2CCCC2=O)cc1 | 2% | 23* | 3% | 27 | -2% | 2%
Cc1ccc(C(=O)Nc2cccc(NC(=O)c3ccc(C)c([N+](=O)[O-])c3)n2)cc1[N+](=O)[O-] | -4% | 0 | 0% | 7 | -3% | -1%
CCN(CC(=O)NCc1ccc(F)cc1)C(=O)C1CCN(C(=O)Nc2ccccc2)CC1 | 1% | 13* | -5% | 58 | 7% | -7%
